# Only a selection was taken, and the strongest signals are over-represented in it overall.
# B1: AFCNVH (Aspergillus fumigatus) (protein)
# chain: MSLRGFHTTCDTIVLKDKHILSSRCKRPDGTYSFSEIDLNDCLGNNNGKFVWGGESFVDSASQVNLALEGGEGRPMLHAQLNDWHGSVQSASVNLGECIQNEAGGLEYMHC
# Experiments:
# Assay in all cases: glycan array binding signal (z-score within array); higher = stronger binding
# Settings in all cases: glycan notation: IUPAC condensed, linker removed
# [1] = biological target: GlcNAc(b1-2)[GlcNAc(b1-6)]Man(a1-6)[GlcNAc(b1-2)Man(a1-3)]Man(b1-4)GlcNAc(b1-4)GlcNAc
# Procedure, shortened: (§1)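 The binding signal is a Z-score computed within each array. Data were drawn from 3228 arrays in the Consortium for Functional Glycomics database, restricted to those with a known protein sequence. Scores were averaged over arrays of the same protein sequence at different concentrations or buffers, and over linkers, and negative values can be taken as non-binding.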
# [2] = biological target: GlcNAc(b1-3)Gal(b1-4)Glc
# Procedure, shortened: as §1
# [3] = biological target: GlcNAc(b1-3)Gal(b1-4)GlcNAc(b1-3)Gal(b1-4)GlcNAc(b1-2)[GlcNAc(b1-3)Gal(b1-4)GlcNAc(b1-3)Gal(b1-4)GlcNAc(b1-6)]Man(a1-6)[GlcNAc(b1-3)Gal(b1-4)GlcNAc(b1-3)Gal(b1-4)GlcNAc(b1-2)Man(a1-3)]Man(b1-4)GlcNAc(b1-4)[Fuc(a1-6)]GlcNAc
# Procedure, shortened: as §1
# [4] = biological target: GlcNAc(b1-3)Gal(b1-4)GlcNAc(b1-3)Gal(b1-4)GlcNAc(b1-3)Gal(b1-4)GlcNAc(b1-2)Man(a1-3)[GlcNAc(b1-3)Gal(b1-4)GlcNAc(b1-3)Gal(b1-4)GlcNAc(b1-3)Gal(b1-4)GlcNAc(b1-2)Man(a1-6)]Man(b1-4)GlcNAc(b1-4)GlcNAc
# Procedure, shortened: as §1
# [5] = biological target: GlcNAc(b1-3)Gal(b1-4)GlcNAc(b1-3)Gal(b1-4)GlcNAc(b1-3)Gal(b1-4)GlcNAc(b1-2)[GlcNAc(b1-3)Gal(b1-4)GlcNAc(b1-3)Gal(b1-4)GlcNAc(b1-3)Gal(b1-4)GlcNAc(b1-6)]Man(a1-6)[GlcNAc(b1-3)Gal(b1-4)GlcNAc(b1-3)Gal(b1-4)GlcNAc(b1-3)Gal(b1-4)GlcNAc(b1-2)Man(a1-3)]Man(b1-4)GlcNAc(b1-4)[Fuc(a1-6)]GlcNAc
# Procedure, shortened: as §1
# [6] = biological target: GlcNAc(b1-3)Gal(b1-4)GlcNAc(b1-3)Gal(b1-4)GlcNAc(b1-3)Gal(b1-4)GlcNAc(b1-3)Gal(b1-4)GlcNAc(b1-2)Man(a1-3)[GlcNAc(b1-3)Gal(b1-4)GlcNAc(b1-3)Gal(b1-4)GlcNAc(b1-3)Gal(b1-4)GlcNAc(b1-3)Gal(b1-4)GlcNAc(b1-2)Man(a1-6)]Man(b1-4)GlcNAc(b1-4)[Fuc(a1-6)]GlcNAc
# Procedure, shortened: as §1
# [7] = biological target: GlcNAc(b1-3)Gal(b1-4)GlcNAc(b1-3)Gal(b1-4)GlcNAc(b1-3)Gal(b1-4)GlcNAc(b1-3)Gal(b1-4)GlcNAc(b1-2)[GlcNAc(b1-3)Gal(b1-4)GlcNAc(b1-3)Gal(b1-4)GlcNAc(b1-3)Gal(b1-4)GlcNAc(b1-3)Gal(b1-4)GlcNAc(b1-6)]Man(a1-6)[GlcNAc(b1-3)Gal(b1-4)GlcNAc(b1-3)Gal(b1-4)GlcNAc(b1-3)Gal(b1-4)GlcNAc(b1-3)Gal(b1-4)GlcNAc(b1-2)Man(a1-3)]Man(b1-4)GlcNAc(b1-4)[Fuc(a1-6)]GlcNAc
# Procedure, shortened: as §1
# [8] = biological target: GlcNAc(b1-3)[GlcNAc(b1-4)][GlcNAc(b1-6)]GlcNAc
# Procedure, shortened: as §1
# [9] = biological target: GlcNAc(b1-4)GlcNAc(b1-4)GlcNAc(b1-4)GlcNAc(b1-4)GlcNAc
# Procedure, shortened: as §1
# [10] = biological target: GlcNAc(b1-6)GalNAc
# Procedure, shortened: as §1
# [11] = biological target: Kdn(a2-3)Gal(b1-4)[Fuc(a1-3)]GlcNAc
# Procedure, shortened: as §1
# [12] = biological target: Man(a1-2)Man(a1-3)[Man(a1-2)Man(a1-6)]Man(a1-6)[Man(a1-2)Man(a1-2)Man(a1-3)]Man(b1-4)GlcNAc(b1-4)GlcNAc
# Procedure, shortened: as §1
# [13] = biological target: Man(b1-4)GlcNAc
# Procedure, shortened: as §1
# [14] = biological target: Neu5Ac(a2-3)Gal(b1-3)GlcNAc(b1-2)[Neu5Ac(a2-3)Gal(b1-3)GlcNAc(b1-4)]Man(a1-6)[Neu5Ac(a2-3)Gal(b1-3)GlcNAc(b1-2)Man(a1-3)]Man(b1-4)GlcNAc(b1-4)GlcNAc
# Procedure, shortened: as §1
# [15] = biological target: Neu5Ac(a2-3)Gal(b1-3)GlcNAc(b1-3)GalNAc
# Procedure, shortened: as §1
# [16] = biological target: Neu5Ac(a2-3)Gal(b1-3)GlcNAc6S
# Procedure, shortened: as §1
# [17] = biological target: Neu5Ac(a2-3)Gal(b1-3)[Fuc(a1-4)]GlcNAc(b1-3)Gal(b1-4)[Fuc(a1-3)]GlcNAc
# Procedure, shortened: as §1
# [18] = biological target: Neu5Ac(a2-3)Gal(b1-3)[Neu5Ac(a2-6)]GlcNAc(b1-3)[Fuc(a1-3)[Gal(b1-4)]GlcNAc(b1-6)]Gal(b1-4)Glc
# Procedure, shortened: as §1
# [19] = biological target: Neu5Ac(a2-3)Gal(b1-3)]Neu5Ac(a2-3)Gal(b1-4)]GlcNAc
# Procedure, shortened: as §1
# [20] = biological target: Neu5Ac(a2-3)Gal(b1-4)GlcNAc(b1-2)[Neu5Ac(a2-3)Gal(b1-4)GlcNAc(b1-4)]Man(a1-3)[GlcNAc(b1-4)][Neu5Ac(a2-3)Gal(b1-4)GlcNAc(b1-2)[Neu5Ac(a2-3)Gal(b1-4)GlcNAc(b1-6)]Man(a1-6)]Man(b1-4)GlcNAc(b1-4)GlcNAc
# Procedure, shortened: as §1
# [21] = biological target: Neu5Ac(a2-3)Gal(b1-4)GlcNAc(b1-3)Gal(b1-4)[Fuc(a1-3)]GlcNAc
# Procedure, shortened: as §1
# [22] = biological target: Neu5Ac(a2-3)Gal(b1-4)GlcNAc(b1-3)GalNAc
# Procedure, shortened: as §1
# [23] = biological target: Neu5Ac(a2-3)GalNAc(b1-4)GlcNAc
# Procedure, shortened: as §1
# [24] = biological target: Neu5Ac(a2-8)Neu5Ac(a2-3)Gal(b1-3)GalNAc(b1-4)[Neu5Ac(a2-3)]Gal(b1-4)Glc
# Procedure, shortened: as §1
# [25] = biological target: Neu5Ac(a2-8)Neu5Gc(a2-3)Gal(b1-4)GlcNAc
# Procedure, shortened: as §1
# [26] = biological target: Neu5Gc(a2-3)Gal(b1-4)Glc
# Procedure, shortened: as §1
binder,measurement,setting,value
B1,glycan array binding signal (z-score),[1],-0.203
same,glycan array binding signal (z-score),[2],-0.196
same,glycan array binding signal (z-score),[3],3.73
same,glycan array binding signal (z-score),[4],4.24
same,glycan array binding signal (z-score),[5],3.78
same,glycan array binding signal (z-score),[6],1.62
same,glycan array binding signal (z-score),[7],4.73
same,glycan array binding signal (z-score),[8],-0.338
same,glycan array binding signal (z-score),[9],3.83
same,glycan array binding signal (z-score),[10],1.1
same,glycan array binding signal (z-score),[11],-0.455
same,glycan array binding signal (z-score),[12],-0.336
same,glycan array binding signal (z-score),[13],-0.3
same,glycan array binding signal (z-score),[14],-0.439
same,glycan array binding signal (z-score),[15],-0.385
same,glycan array binding signal (z-score),[16],-0.204
same,glycan array binding signal (z-score),[17],-0.305
same,glycan array binding signal (z-score),[18],-0.416
same,glycan array binding signal (z-score),[19],-0.242
same,glycan array binding signal (z-score),[20],-0.351
same,glycan array binding signal (z-score),[21],-0.398
same,glycan array binding signal (z-score),[22],-0.339
same,glycan array binding signal (z-score),[23],-0.24
same,glycan array binding signal (z-score),[24],-0.287
same,glycan array binding signal (z-score),[25],-0.48
same,glycan array binding signal (z-score),[26],-0.447

# Reference: the supplement of paper PMC8728848
